Data taken from PubChem BioAssay.
Several values for one entry are separate records, joined by “and”; a condition that tells them apart may be missing. Equal entries are not always repeated. A number with no mark means an inactive call. Activity calls are given as the source filed them. How the calls were made is not given here.

How the values were obtained:
[1] = test system: Botulinum neurotoxin type F light chain protease (Clostridium botulinum); test: Clostridium botulinum type F light chain protease inhibitors, microsphere substrate cleavage, validation (AID 588459); conditions: multiplex microsphere protease substrate cleavage assay, flow cytometry; at 10 µM; hits give high values
[2] = target: Botulinum neurotoxin type A (Clostridium botulinum) (UniProt P0DPI0); test: BoNT/A light chain protease inhibitors, biochemical, multiplex microsphere flow cytometry, validation set (AID 588460); conditions: at 10 µM, hits give high values
[3] = target: Lethal factor (Bacillus anthracis) (UniProt P15917); test: Bacillus anthracis lethal factor inhibition, microsphere flow cytometry protease assay, validation at 10 µM (AID 588461); conditions: multiplex microsphere protease cleavage assay, hits give high values

Compound | inhibition [1] | inhibition [2] | inhibition [3]
CCN(CC)CCNC(=O)c1ccc(NC(C)=O)cc1 | 3.4% and 3.6% | 1.2% and -1.2% | -6.2% and -1.6%
COc1ccc(/C=C2\CCn3c2nc2cc(C(=O)O)ccc2c3=O)cc1OC | 1.4% | 1% | 8%
COc1ccc(OC)c(S(=O)(=O)N2CCCc3ccccc32)c1 | -4.6% | -0.4% | -0.9%
Cc1nc2ccccn2c(=O)c1CCN1CCC(C(=O)c2ccc(F)cc2)CC1 | 1.5% | 0.8% | -0.4%
Cn1c(=O)c2c(nc(SCCN3CCCCC3)n2C)n(C)c1=O | -1.4% | 0.2% | -4.6%
CCCOc1ccc(-c2cc(C(=O)NCC3CCCO3)c3ccccc3n2)cc1 (stereo unspecified) | -0.2% | -0.7% | -5.1%
Cc1oncc1C(=O)Nc1ccc(C(F)(F)F)cc1 | 0.9% | 0.7% | 2.2%
COc1ccc(C(=O)[C@H]2[C@H]3C(=O)N(c4ccccc4)C(=O)[C@H]3C3C=CC=NN32)cc1 (stereo partly specified) | 1.9% | 4.7% | -5.1%
CCOc1ccc(N2C(=O)CNC2=S)cc1 | -1.7% | -1.5% | -3.8%
Cc1cn([C@H]2C=C[C@@H](CO)O2)c(=O)[nH]c1=O | -1.8% | -2.2% | -0.8%
NS(=O)(=O)c1cc2c(cc1Cl)NCNS2(=O)=O | -3.8% | -2.4% | -4.7%
COc1c2c(nc3occc13)C(CC=C(C)C)(OC)C(O)CC2 (stereo unspecified) | 0.8% | 0.9% | -4.1%
OC(CCN1CCCCC1)(c1ccccc1)C1CCCCC1 (stereo unspecified) | 3.1% | 1% | 1%
Cc1ccc2[nH]c3c(c2c1)CN(C(=O)CN1CCSCC1)CC3 | 61.5% (active) | 3.7% | 11.6%
O=C(O)c1cc2cc(F)ccc2[nH]1 | 5% | 2.4% | 4%
Cc1ccc(S(=O)(=O)NC(C(=O)Oc2cc3oc(=O)cc(C)c3cc2Cl)C(C)C)cc1 (stereo unspecified) | 0.5% | 0.5% | -3.2%
CC1(C)CC(=O)c2cc(O)ccc2O1 | 2% | 0.1% | -2.1%
Cc1cccc(Nc2ccccc2C(=O)O)c1C | -3.6% | -1.1% | -6%
C[N+]12CCC(CC1)C(OC(=O)C(O)(c1ccccc1)c1ccccc1)C2 (stereo unspecified) | 1% | 0.1% | -0.4%

Compound | inhibition [1] | inhibition [2] | inhibition [3]
O=C(NCCN1CCN(c2ccccc2)CC1)c1cccc(Br)c1 | -4.4% | -2.3% | -6.4%
O=C(CSCc1ccccc1)NCCCN1CCOCC1 | -2.9% | -0.9% | -8.8%
O=C1CCCC(=O)C1=Cc1c[nH]c2ccccc12 | 3% | 0.4% | -6.4%
COc1cc(C(=S)N(C)C)ccc1O | -3.2% | -0.9% | -2%
CCOc1ccc(C(NC(C)=O)c2ccc(OC)c(OC)c2)cc1 (stereo unspecified) | -2.9% | -0.9% | 5.8%
CN1CCc2c(n(CC(O)CN(CCO)CCO)c3ccccc23)C1=O (stereo unspecified) | -0.1% | 0.2% | -3.6%
C[C@@H]1C[C@H](Nc2ccccc2)c2ccccc2N1C(=O)c1cccnc1 | 1% | 1% | -2.9%
CC(C)(C)C(=O)NCCCNc1ccc([N+](=O)[O-])cc1 | -0.6% | -0.3% | 3.3%
CC12CCC(C(=O)N(CCC#N)CCC#N)(CC1=O)C2(C)C (stereo unspecified) | 2.1% | -1.2% | 1.5%
Cc1cc(-c2ccccc2)nnc1NCCN1CCOCC1 | -0.7% | -0.4% | -2.3%
COc1ccc(-c2nnc(-c3cc4c(ccc5ccccc54)oc3=O)o2)cc1 | -0.8% | 0.4% | -1.7%
O=C(Nc1cccc(-c2nc3ncccc3o2)c1)c1ccccc1 | 2.8% | -0.9% | -1.6%
C=CCNC(=S)N1CCc2c([nH]c3ccccc23)C1C (stereo unspecified) | 1.4% | 0.4% | 0.1%
COCCCN1C(=O)/C(=C\c2cccs2)C(C(=O)OC)=C1C | -1.3% | -0.8% | 3.3%
CC(C)C1Cc2[nH]c(=O)c(C(=O)O)cc2CO1 (stereo unspecified) | 2.3% | -0.9% | -1.4%
CC(=O)N1N=C(c2cccs2)CC1c1ccc(C)o1 (stereo unspecified) | -1.2% | -0.8% | 1.7%
COCc1cc(=O)[nH]c(/N=C(\N)Nc2ccc(Oc3ccccc3)cc2)n1 | 3.4% | 0.1% | 5.6%
CC1/C(=C\c2ccc(Cl)cc2)C(=O)C2CC1C2(C)C (stereo unspecified) | 5.2% | 0.2% | -9.7%
CC[C@H]1CN2CCc3cc(OC)c(OC)cc3[C@@H]2C[C@@H]1C[C@H]1NCCc2cc(OC)c(OC)cc21 | 3.7% | 0.9% | 0.6%

Compound | inhibition [1] | inhibition [2] | inhibition [3]
Cc1csc(CCc2nc(C)cs2)n1 | 1.4% | 0.2% | -2.1%
CC(C)CC(NC(=O)c1cccc(Cl)c1)C(=O)O (stereo unspecified) | -4.2% | -2.6% | 0.4%
CC[C@H]1OC(=O)[C@H](C)[C@@H](O[C@H]2C[C@@](C)(OC)[C@@H](O)[C@H](C)O2)[C@H](C)[C@@H](O[C@@H]2O[C@H](C)C[C@H](N(C)C)[C@H]2O)[C@](C)(O)C[C@@H](C)[C@@H]2N[C@@H](COCCOC)O[C@H]([C@H]2C)[C@]1(C)O | 3.3% | 0.7% | -1.4%
N#C/C(=C\c1ccc(O)c(O)c1)C(=O)NCCCc1ccccc1 | 1.8% | 1.2% | -2.8%
O=C(c1ccco1)N(CCC(c1ccccc1)c1ccco1)Cc1ccco1 (stereo unspecified) | -0.1% | -0.1% | 3.5%
CC(=O)NS(=O)(=O)c1ccc(N)cc1 | 0.7% | 1% | 4.5%
CCc1cc2c(=O)c(-c3nc(C)cs3)coc2cc1OC(C)C(=O)NCCO (stereo unspecified) | -3.3% | -0.8% | -2.1%
C[C@@H]1C[C@H]2[C@@H]3CCC4=CC(=O)C=C[C@]4(C)[C@@]3(F)[C@@H](O)C[C@]2(C)[C@H]1C(=O)CO | 0.3% | -1.7% | 7.4%
O=C(N/N=C/c1ccc([N+](=O)[O-])o1)c1ccc(O)cc1 | 0.2% | -3.9% | -11.9%
COc1cc(CC(=O)NCCc2ccc(S(N)(=O)=O)cc2)cc(OC)c1OC | 4.1% | 1.6% | 6.5%
CNCCC=C1c2ccccc2CCc2ccccc21 | -4.9% | 0.2% | -5.8%
CCc1cc2c3c(c(=O)oc2cc1O)CCCC3 | -1.1% | 2.2% | 4.1%
Cc1nc2ccccc2c(=O)n1N | 4.9% | 0.7% | -5.7%
CC(=O)CCc1oc2ccccc2c1-c1ccccc1 | -0.7% | -1.4% | -3.1%
OC[C@H]1O[C@@H](n2cnc3c(Nc4ccccc4)ncnc32)[C@H](O)[C@@H]1O | 1.4% | -0.2% | -2.1%
Cc1cccc(C(=O)c2cccc(C)c2)c1 | -4.8% | -0.8% | -11.4%
CC(C)Cc1nc(NCCN2CCOCC2)c(C#N)c2c1COC(C)(C)C2 | -1.6% | -0.8% | -3%
COc1ccc(C)cc1S(=O)(=O)Nc1ccc(F)cc1 | 1.1% | -0.3% | 0.5%
O=C1c2ccccc2C(=O)N1/N=C/c1ccc(Oc2ccc([N+](=O)[O-])cn2)cc1 | 0.2% | 0.8% | -1.7%
